Shiga toxin inh – Shiga toxin inhibition; AID 2315; inhibition, % at 38.7 µM; Vero cells, Shiga toxin protein synthesis inhibition reporter; 9.2% of 290,000 active; in the data active = inhibition mostly above about 28%, no sharp cut-off; inactive = mostly below about 43%
VACV mCherry inh – vaccinia inhibition (mCherry reporter) | Vaccinia virus mCherry reporter infection, fluorescence | Potency, µM (highest dose often 36.5 µM), usual class: inhibitors | 0.63% of 310,000 active | AID 720579; calls by dose curve; tested in A549 cells; also: nearly all actives have a fitted effect of over 35% in size
MARV entry inh – inhibitors of Marburg virus binding or cell entry; Potency, µM (highest dose often 37.8 µM), most hits filed as inhibitors; Marburg virus pseudotyped entry inhibition, cell reporter; 1.8% of 300,000 active; AID 540276; calls by dose curve; tested in HEK293 cells
LASV entry inh – blocks Lassa virus binding to or entry into cells | Lassa virus pseudotype entry inhibition, cell reporter | Potency, µM (series often up to 37.9 µM), hits mostly inhibitors | 1.2% of 300,000 active | AID 540256; calls by dose curve; tested in HEK293 cells; also: nearly all actives have a fitted effect of over 50% in size
VACV Venus inh – vaccinia inhibition (Venus reporter). Vaccinia virus Venus reporter expression, fluorescence. 0.46% of 330,000 active. Potency, µM (titrated, usually from 36.5 µM), usual class: inhibitors; calls by dose curve; tested in A549 cells; also: nearly all actives have a fitted effect of over 30% in size
Cycloheximide cs – counter-screen hit for Shiga toxin inhibitors, cycloheximide. cell reporter, cycloheximide protein synthesis inhibition counterscreen. max response, %. 12% of 300,000 active. AID 2314; in the data active = max response mostly above about 13%, no sharp cut-off; inactive = mostly below about 14%; also: read at 38.3 µM for the half of the compounds with a filed dose
A number is an active result; 0 = inactive; ? = inconclusive; - = not tested or not shown; ! = not confirmed by another sample; [ ] = remark or other dose. Shown is part of a subset that was picked to be rich in hits.

SMILES | Shiga toxin inh | VACV mCherry inh | MARV entry inh | LASV entry inh | VACV Venus inh | Cycloheximide cs
C/C(=N\Nc1ccc2nncn2n1)c1ccccn1 | 0 | ? | ? | ? | ? | 0
Cc1ccc(S(=O)(=O)C(CNC(=O)C(=O)NCCc2ccc(Cl)cc2)c2cccs2)cc1 (stereo not given) | - | 0 | - | 0 | 0 | -
COc1ccc(Cc2nc(-c3cccs3)no2)cc1OC | 0 | 0 | - | - | 0 | 23.7
COc1ccc(NC(=O)CN2CCN(c3nc(-c4cccc(OC)c4)cs3)CC2)cc1 | 0 | 0 | 0 | 0 | 0 | 0
CCCSc1ncc(Cl)c(C(=O)N2CCN(c3cccc(Cl)c3)CC2)n1 | - | 0 | ? | 0 | 0 | -
CCCCC#Cc1nc(NC)c2ncn([C@@H]3O[C@@H](CO)[C@H](O)[C@H]3O)c2n1 | - | - | 0 | - | - | -
COc1cc(S(=O)(=O)N2CCOCC2)ccc1NC(=O)COC(=O)COc1ccccc1 | 0 | 0 | 0 | ? | 0 | 0
O=C(COc1ccccc1C(=O)c1cnn(-c2ccccc2)c1)Nc1ccccc1 | 0 | 0 | ? | 0 | 0 | 21
COCCC(=O)N1CCc2ccc(NC(=O)c3ccc(C(F)(F)F)cc3)cc2C1 | 26 | - | - | - | - | 0
CC1CCc2c(sc3nc(CSc4ncn[nH]4)[nH]c(=O)c23)C1 (stereo not given) | 0 | 0 | ? | 0 | 0 | 0
COc1cccc(C(=O)Nc2nc(C)cs2)c1 | 68 | 0 | ? | ? | 0 | 35
Cc1cc(Cl)ccc1OCCCC(=O)Nc1cccnc1 | 0 | - | 0 | 0 | ? | 0
Cc1occc1-c1nc(-c2ccncc2)no1 | 80 | 0 | 0 | 0 | 0 | 34
O=C(Nc1cc(C(F)(F)F)ccc1O)Nc1cc(C(F)(F)F)ccc1O | 0 | - | - | - | - | 0
COc1ccc(CN(Cc2ccccc2)C(=O)c2ccno2)cc1COc1ccc(NC(C)=O)cc1 | - | 0 | - | - | 0 | -
O=C(Cc1ccc(-c2ccccc2)cc1)NNC(=S)NCc1ccco1 | 56 | 0 | 0 | ? | 0 | 0
O=C(Nc1ccc([N+](=O)[O-])cc1)c1ccc(Cn2cc([N+](=O)[O-])cn2)cc1 | 0 | - | - | - | - | 0
Cc1ccc(C(=O)Nc2nc(=O)n(C(=O)c3ccccc3C)s2)cc1 | 0 | - | ? | 0 | 0 | 0
Nc1ncnc2c1cnn2-c1ccccc1 | 91! | 0 | 0 | 0 | 0 | 29
Cc1ccc(/C(N)=N/OC(=O)CCCc2ccccc2)cc1 | 42.7 | 0 | 0 | 0 | 0 | 56.5
CCOC(=O)C1CCC(CN(Cc2c(Cl)cccc2Cl)S(=O)(=O)c2ccc(F)cc2)CC1 (stereo not given) | - | 0 | - | ? | 0 | -
CCN(CC)S(=O)(=O)c1cc(NC(=O)c2ccc(Br)s2)ccc1C | 77 | 0 | ? | ? | 0 | 64
C#CCOCCOCCOCCNc1nc(N2CCN(C(=O)CCCCCCCCCCNC(=O)[C@@H](CCSC)n3cc(CCO)nn3)CC2)nc(N2CCN(C(=O)CCCCCCCCCCNC(=O)[C@H](CO)n3cc(CCCCCN)nn3)CC2)n1 | - | 0 | - | - | ? | -
COc1ccc(OC)c(/C=C/c2sc3ccccc3[n+]2C)c1 | - | 0 | - | - | 0 | -
O=C(Nc1ccon1)c1ccc(Br)o1 | 0 | - | 0 | 0 | - | 0
SMILES | Shiga toxin inh | VACV mCherry inh | MARV entry inh | LASV entry inh | VACV Venus inh | Cycloheximide cs
C/C(=N\Nc1ccc(F)cc1F)c1ccc(N2CCOCC2)cc1 | 0 | - | - | - | - | 23.7
Cc1ccc(C(C)CCN2CCOc3ccc(CN4CCOCC4)cc3C2)o1 (stereo not given) | - | 0 | - | - | 0 | -
COc1ccc(Nc2nc(-c3sc(C)nc3C)cs2)c(OC)c1 | 0 | - | - | - | - | 8.8
CCc1nc2ccc(C(=O)NC3CCN(Cc4ccccc4)CC3)cn2c1N(C)Cc1ccc(N(C)C)cc1 | - | 0 | - | - | 0 | -
Clc1ccc2c(c1)[C@H]1OCC[C@H]1[C@@H](c1ccco1)N2 | 65.9 | 0 | - | - | 0 | 24.6
Cc1nc2c([nH]c3ccccc32)c(=O)n1N | 0 | 0 | 0 | 0 | 0 | 27.8
COc1ccc(OC)c(/C=c2\sc3nc(-c4cccs4)nn3c2=O)c1 | 0 | 0 | 0 | 0 | 0 | 0
NC(=S)N/N=C1\CC(c2ccc3c(c2)OCCCO3)Oc2ccc(F)cc21 (stereo not given) | 0 | 0 | ? | ? | 0 | 0
COC(=O)c1ccccc1NC(=O)Cn1c(=O)n(CCC(=O)NCc2ccc3c(c2)OCO3)c(=O)c2ccccc21 | - | 0 | 0 | 0 | 0 | -
CSCCCNC(=S)N1CCc2ccccc2C1 | 0 | 0 | ? | 0 | 0 | 28.8
CCOc1ccc(OCc2ccc(C(=O)N3CCCC3)o2)cc1 | 54 | 0 | ? | 0 | 0 | 24
Cc1ccc(NC(=O)NC2=NN(c3ccccc3)C(=O)/C2=C2/CCCN2C)cc1 | 90 | - | - | - | - | 27
CN1CCN(C(=O)/C=C/c2ccc(Cl)cc2)CC1 | 0 | 0 | ? | 0 | 0 | 24
CC(=O)NCCNC(=O)c1ccc(Sc2ccccc2)c([N+](=O)[O-])c1 | 0 | 0 | - | - | 0 | 0
